# Screening data (PubChem)
# WRN inhibitor – WRN helicase (human) inhibition. Q14191. WRN helicase unwinding, fluorescent forked duplex, kinetic. Potency, µM (top dose mostly 114 µM), without a hit: at the highest dose activity change, negative = inhibition, hits mostly inhibitors. 0.46% of 360,000 active. AID 651768; note: potency is the fitted concentration of half-maximal effect; % is set by controls: 0 for no effect and ±100 for the full control effect; nearly all actives have a fitted effect of over 55% in size
#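 Kinetic red-fluorescence monitoring (525/598 nm) tracks WRN helicase activity after 100 nM fluorophore-quencher forked duplex and 2 mM ATP are added to 20 nM enzyme pretreated 15 min at room temperature with compound.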
# Pol iota inh – inhibitors of human DNA polymerase iota. 1% of 390,000 active. Q9UNA4. Pol iota fluorescent replication assay, 10 min. Potency, µM (titrated, usually from 115 µM), without a hit: top-dose activity, negative = inhibition, most hits filed as inhibitors; note: potency is the fitted concentration of half-maximal effect
#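 Pol iota at 10 nM preincubated 15 min with compounds at room temperature; reaction started with fluorescent substrate, 50 nM final. Fluorescence read kinetically at 0 and 10 min; buffer-only wells as negative control.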
# POLB inh – DNA polymerase beta (human) inhibition; P06746; Pol beta primer extension/strand displacement, fluorescence kinetic; Potency, µM (top dose mostly 114 µM), for inactives: at the top dose activity change, negative = inhibition, hits mostly inhibitors; 1.3% of 340,000 active; AID 485314; note: potency is the fitted concentration of half-maximal effect; % is set by controls: 0 for no effect and ±100 for the full control effect
#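 Pol beta (10 nM) was preincubated with compound for 15 min at room temperature. The reaction was then started with 50 nM substrate and read immediately and after a further 10 min at room temperature.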
# PI5P4K alpha inh – blocks human PI5P4K alpha kinase activity. P48426. PI5P4Kalpha enzyme, ADP-Glo luminescence, 60 min; active compounds read low. max response, %. 1.2% of 330,000 active. AID 652105; active = max response of -50% or lower; inconclusive = between -30% and -50%; inactive = -30% or higher; note: value at the top dose of about 77 µM; % is set by controls: 0 for no effect and ±100 for the full control effect
#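 Luminescence from ADP-Glo served as readout of PI5P4Kalpha activity in a qHTS format. Reaction: enzyme, substrate, compound, ATP at 5 microM final, 60 min at RT.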
# Pol kappa inh – DNA polymerase kappa (human) inhibition; Q9UBT6; purified Pol kappa, fluorescent DNA synthesis assay, 10 min; Potency, µM (top dose mostly 107 µM), without a hit: at the top dose activity, negative = inhibition, hits mostly inhibitors; 0.53% of 400,000 active; note: potency is the fitted concentration of half-maximal effect; % is set by controls: 0 for no effect and ±100 for the full control effect
#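 50 nM final substrate added after 15 min RT preincubation of 10 nM Pol kappa with compound; fluorescence read at 0 and 10 min.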
# POLH inh – DNA polymerase eta (human) inhibition | Potency, µM (top dose mostly 114 µM), for the others: at the highest dose activity change, negative = inhibition, usual class: inhibitors | recombinant Pol eta, fluorescent DNA replication assay | Q9Y253 | 1.2% of 390,000 active; note: potency is the fitted concentration of half-maximal effect; % is set by controls: 0 for no effect and ±100 for the full control effect
# Target sequence (Q9Y253 whole entry, looked up): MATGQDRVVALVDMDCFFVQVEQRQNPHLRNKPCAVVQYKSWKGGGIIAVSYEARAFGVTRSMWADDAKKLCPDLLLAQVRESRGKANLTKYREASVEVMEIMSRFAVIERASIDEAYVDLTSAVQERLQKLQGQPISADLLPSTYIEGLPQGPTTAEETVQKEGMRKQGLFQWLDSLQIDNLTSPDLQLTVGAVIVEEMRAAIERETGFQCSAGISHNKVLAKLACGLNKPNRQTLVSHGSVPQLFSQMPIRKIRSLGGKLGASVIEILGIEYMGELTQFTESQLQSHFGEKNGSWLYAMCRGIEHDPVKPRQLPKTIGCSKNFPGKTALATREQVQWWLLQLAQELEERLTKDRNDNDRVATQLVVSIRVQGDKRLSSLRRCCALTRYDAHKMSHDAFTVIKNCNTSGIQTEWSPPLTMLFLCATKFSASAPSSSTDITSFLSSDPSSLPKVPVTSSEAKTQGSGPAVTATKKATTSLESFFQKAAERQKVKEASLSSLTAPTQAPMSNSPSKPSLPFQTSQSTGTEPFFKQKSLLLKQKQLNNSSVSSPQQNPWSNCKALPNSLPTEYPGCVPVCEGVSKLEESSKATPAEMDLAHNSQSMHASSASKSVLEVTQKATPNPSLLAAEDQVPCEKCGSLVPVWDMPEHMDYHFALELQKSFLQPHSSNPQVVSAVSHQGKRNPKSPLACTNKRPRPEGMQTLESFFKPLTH
#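 Fluorescent replication assay: 50 nM final substrate added after a 15 min room-temperature compound preincubation with 10 nM enzyme. Signal taken at 0 min and again at 10 min.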
# The depositor's hits bear a star; ? = inconclusive; · = no result given; [ ] = dose if it differs, or a comment. Sampled rows, rich in hits. Any-hit rate of the full collection: about 2.8%. Unless noted, calls come from the whole dose curve; as a rule, active = well fitted curve in the direction sought with a large enough effect; inconclusive = small, poorly fitted or top-dose-only effect, or another doubt; inactive = no such curve, though single readings can be large; an effect the other way counts as inactive or inconclusive.
SMILES,WRN inhibitor,Pol iota inh,POLB inh,PI5P4K alpha inh,Pol kappa inh,POLH inh
CCOCCc1nn2c(=O)cc(COC(=O)c3ccccc3Br)nc2s1,·,47.0%,8.6%,·,0.0%,-7.1%
O=P(c1ccccc1)(c1ccccc1)C(O)c1ccc(Br)cc1 (stereo not drawn),13.1%,36.8%,0.4%,0.5,8.6%,-11.7%
Cc1cccc2c1c1ccc3c(c1n2C)C(=O)C=CC3=O,-8.3%,?,-14.7%,-72.6*,0.1%,?
O=S(=O)(c1ccccc1)N1CCSC1c1ccco1 (stereo not drawn),-21.0%,?,44.7µM*,-19.2,-7.9%,?
O=C(COC(=O)CCCc1nc2ccccc2s1)Nc1ncc(Cl)cc1Cl,-13.7%,95.9%,39.8µM*,-29.2,0.0%,?
COc1ccc(N(C(=O)CSCC(=O)Nc2cc(C)on2)C(C(=O)NC2CCCCC2)c2ccc(O)c(O)c2)cc1 (stereo not drawn),-4.5%,-3.0%,-12.2%,-13.1,-28.3%,-1.4%
CC1(C)CC(=O)C2=C(C1)NC(=S)C(C#N)C21CCCCC1 (stereo not drawn),3.8%,32.2%,31.2%,-61.8*,3.6%,-12.1%
O=S(=O)(O)c1cccc2c(N=Nc3ccc(O)c4ncccc34)cccc12,22.4µM*,?,?,-80.6*,-99.2%,3.16µM*
Cc1ccc(CSc2nnc(SCC(=O)N/N=C/C=C/c3ccco3)s2)cc1,-11.2%,?,22.4µM*,?,?,?
COC1=CC(=O)c2ccccc2C1=O,11.7%,14.1µM*,·,4.1,9.9%,?
COC(=O)CCC(=O)OC1(C)C(=O)C2=CN(CCc3ccccn3)C(c3ccc(OC)cc3)=CC2=C(Br)C1=O (stereo not drawn),-8.4%,?,·,?,-16.1%,31.6µM*
O=C(COc1ccccc1)Nc1sc2c(c1C(=O)NCc1cccnc1)CCCC2,-27.9%[57.1 µM],?,35.5µM*,·,-12.9%,?
CCOCCCNC(=O)C1CCN(c2nc3ccc(C)cc3[nH]2)CC1,·,15.7%,12.4%,·,-7.3%[60.1 µM],-12.7%
COc1ccccc1CNC(=O)C(=O)NCCC1CCCCN1S(=O)(=O)c1cccs1 (stereo not drawn),0.2%[11.6 µM],40.4%,·,1.4,89.1µM*,0.4%
Cc1nnc(N/N=C/c2cccc(C(F)(F)F)c2)n1N,-6.2%[11.6 µM],12.6µM*,2.6%,-2.2,-13.2%,-16.1%
Nc1ccc2c(O)cc(S(=O)(=O)O)cc2c1,?,8.91µM*,·,-58.3*,14.1µM*,5.62µM*
O=C(CSc1ncnc2nc[nH]c12)Nc1nnc(SCc2ccc(Cl)c(Cl)c2)s1,?,?,39.8µM*,?,-14.8%,?
CCn1c2ccccc2c2cc(NC(C)=O)ccc21,-10.7%,5.1%,-0.3%,3.1,-7.3%,-2.8%
Cc1nc(N2CCC(C)CC2)c2c(C)c(C(=O)Nc3ccc4c(c3)OCCO4)sc2n1,-5.4%,13.4%,-4.4%,9.9,-3.0%,-24.5%
COc1cc(NC(=O)c2ccco2)c(OC)cc1NC(=O)c1cc(OC)c(OC)c(OC)c1,3.0%,13.2%,39.8µM*,·,-0.1%,-12.4%
COC(=O)[C@]1(Cc2ccccc2)N[C@H](c2ccc(-c3cc(C(C)=O)cs3)cc2)[C@@H]2C(=O)N(C)C(=O)[C@@H]21,-5.5%,-2.3%,·,-1.5,-13.3%,-6.4%
CCCCOCCOC(=O)C1OC1(C)c1ccccc1 (stereo not drawn),-1.8%,·,·,2.7,·,-9.7%
Cc1c(NS(=O)(=O)c2cc(C(=O)NCc3cccc(Cl)c3)ccc2Cl)c(=O)n(-c2ccccc2)n1C,-11.7%,28.0%,·,5.2,-10.3%,-21.3%
O=S(=O)(Nc1ncnc2sc3c(c12)CCC3)c1ccc(Cl)s1,-29.8%[57.1 µM],?,-2.2%,-5.9,0.0%,35.5µM*
CCC/C(O)=C1\C(=O)CC(C)(C)CC1=Nc1ccccc1O,-3.2%,54.9%,19.4%,?,5.8%,-26.0%
SMILES,WRN inhibitor,Pol iota inh,POLB inh,PI5P4K alpha inh,Pol kappa inh,POLH inh
O=C1C(Br)=C(c2ccccc2)C(c2ccccc2)=C1c1ccccc1,?,8.6%,·,0.4,-1.2%,1.2%
COc1ccc(SN=C2C(C)=CC(=O)C=C2C)cc1,-16.7%,-14.4%,14.4%,-8.7,-8.4%,-0.9%
COc1ccc(NC(=O)CSc2nc(SC)ns2)cc1,1.7%,7.5%,89.1µM*,1.0,0.8%,-10.4%
Cc1c(OCC(=O)N[C@H](C(=O)O)c2ccccc2)ccc2c3c(c(=O)oc12)CCCC3,-5.9%[11.6 µM],?,?,-9.5,?,56.2µM*
N#Cc1nc(-c2ccccc2)cc(-c2ccccc2)n1,·,-9.7%,·,·,-9.3%,·
O=C(O)CC(NC(=O)c1ccco1)c1ccco1 (stereo not drawn),9.9%,-9.5%,79.4µM*,-4.4,-10.1%,?
N#Cc1c(N)n(-c2ccc(N)cc2)c2nc3ccccc3nc12,1.4%,68.4%,3.0%,-5.5,-15.7%,-8.6%
Cc1ccc(NC(=O)CCNS(=O)(=O)c2ccc3[nH]c(=O)oc3c2)c(Cl)c1,-7.0%,27.6%,11.9%,-1.6,-4.5%,-16.3%
Cc1c(N2C(=O)c3ccc4c5c(ccc(c35)C2=O)CC4)c(=O)n(-c2ccccc2)n1C,?,5.62µM*,5.01µM*,-63.6*,50.1µM*,2.82µM*
Cc1ccc(C)c(OCCn2cc(C(=O)c3ccco3)c3ccccc32)c1,·,0.5%,?,·,5.8%,-27.6%
Cc1ccccc1OCC(=O)Nc1cc(C)c(O)c(-c2nc3ccccc3o2)c1,·,?,·,·,2.5%,·
N#Cc1c(-c2ccccc2)nc(SCc2ccc(Cl)cc2)[nH]c1=O,-24.8%,?,?,4.0,-1.6%,79.4µM*
CCc1nc2nc(C)cc(Nc3cc(Cl)ccc3C)n2n1,·,1.3%,-1.1%,·,-22.1%,7.5%
COC(=O)c1ccc(OC(=O)c2cccnc2SC)cc1,12.8%[57.1 µM],30.0%,14.7%,1.0,-4.8%,-4.1%
NC(=O)/C(=C\c1ccco1)NC(=O)c1ccc(Br)o1,-4.2%,105.5%,·,-6.7,-6.1%,-10.1%
CC1=NN(c2ccc(S(=O)(=O)O)cc2Cl)C(=O)C1,-14.0%,?,-3.4%,0.8,-14.4%,?
Cc1cc(-c2nnc(SCC(=O)Nc3ccc(C)c(C)c3)n2N)n[nH]1,-6.2%,47.2%,2µM*,-1.7,-4.6%,-22.5%
CCOC(=O)C1=C(C)N(CCCCCC(=O)O)C(=O)NC1c1ccc([N+](=O)[O-])cc1 (stereo not drawn),-30.4%,-14.6%,22.7%,-1.7,2.0%,1.6%
Cc1ccc(CSc2nnc(SCC(=O)N/N=C/C=C/c3ccccc3[N+](=O)[O-])s2)cc1,-28.6%[57.1 µM],8.1%,5.7%,-17.2,-6.4%,-14.6%
